Measurements published in the supplement of paper PMC11732987, “Enantioselective OTUD7B fragment discovery through chemoproteomics screening and high-throughput optimisation” (Communications Chemistry, 2025).

What was measured:
Experiment in all cases: log2 ratio of Biotin-Ahx-Ub-VS probe labelling (fragment/DMSO); higher = less target engagement (more negative = stronger competition), active = hit call of the paper (q ≤ 0.05, log2 ratio ≤ -1)
Conditions in all cases: compound concentration: 200 uM; treatment time: 3 h
USP19 = target: T1, USP19 (UniProt O94966)
T1 sequence (whole entry): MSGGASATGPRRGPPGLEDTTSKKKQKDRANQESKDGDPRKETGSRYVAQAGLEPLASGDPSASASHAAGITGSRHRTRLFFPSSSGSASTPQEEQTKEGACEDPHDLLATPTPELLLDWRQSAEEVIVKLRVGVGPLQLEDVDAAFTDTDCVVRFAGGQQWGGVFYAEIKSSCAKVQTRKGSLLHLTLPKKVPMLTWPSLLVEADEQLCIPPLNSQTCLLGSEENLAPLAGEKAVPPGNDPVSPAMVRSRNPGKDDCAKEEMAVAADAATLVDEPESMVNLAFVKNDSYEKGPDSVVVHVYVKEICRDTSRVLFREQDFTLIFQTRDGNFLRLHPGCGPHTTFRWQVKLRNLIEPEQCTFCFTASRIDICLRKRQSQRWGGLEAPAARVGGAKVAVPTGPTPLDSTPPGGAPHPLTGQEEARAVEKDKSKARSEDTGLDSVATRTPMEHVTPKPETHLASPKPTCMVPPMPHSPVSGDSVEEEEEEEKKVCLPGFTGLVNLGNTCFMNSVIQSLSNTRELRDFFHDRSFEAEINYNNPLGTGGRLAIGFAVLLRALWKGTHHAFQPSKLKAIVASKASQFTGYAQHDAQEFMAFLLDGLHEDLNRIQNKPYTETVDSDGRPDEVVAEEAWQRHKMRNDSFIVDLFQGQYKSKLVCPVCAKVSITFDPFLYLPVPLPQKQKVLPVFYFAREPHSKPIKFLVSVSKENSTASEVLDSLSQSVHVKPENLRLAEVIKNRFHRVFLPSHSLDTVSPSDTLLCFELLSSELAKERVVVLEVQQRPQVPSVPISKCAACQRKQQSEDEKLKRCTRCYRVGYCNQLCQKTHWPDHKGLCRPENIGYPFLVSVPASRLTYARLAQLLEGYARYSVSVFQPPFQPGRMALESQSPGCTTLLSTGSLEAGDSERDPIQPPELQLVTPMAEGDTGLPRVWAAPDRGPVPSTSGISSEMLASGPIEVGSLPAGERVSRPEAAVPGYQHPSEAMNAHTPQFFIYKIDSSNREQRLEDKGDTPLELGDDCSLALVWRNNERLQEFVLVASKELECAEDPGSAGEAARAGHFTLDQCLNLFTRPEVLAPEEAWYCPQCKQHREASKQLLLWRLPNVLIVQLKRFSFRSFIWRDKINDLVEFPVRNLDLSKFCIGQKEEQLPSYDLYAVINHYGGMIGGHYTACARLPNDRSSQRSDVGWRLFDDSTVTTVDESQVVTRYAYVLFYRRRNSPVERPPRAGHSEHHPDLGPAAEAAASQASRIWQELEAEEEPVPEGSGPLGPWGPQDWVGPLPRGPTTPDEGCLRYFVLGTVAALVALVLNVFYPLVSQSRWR
In short: (§1)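 HEK293T lysate (495 µg per sample, in Tris/CHAPS/IGEPAL buffer with protease inhibitors) was treated in triplicate with fragment at 200 µM or with DMSO for 3 h. It was then treated with Biotin-Ahx-Ub-VS (0.5 µM final) for 1 h. Labelled DUBs were NeutrAvidin-enriched, digested with LysC and trypsin, and run by diaPASEF LC-MS/MS. Spectronaut label-free quantities were global-median-normalised. Values are average log2 ratios fragment/DMSO by unpaired t-test, using proteins with ≥2 unique peptides.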

USP24 = USP24 (UniProt Q9UPU5)
In short: as §1

USP25 = target: T2, USP25 (UniProt Q9UHP3)
T2 sequence (whole entry): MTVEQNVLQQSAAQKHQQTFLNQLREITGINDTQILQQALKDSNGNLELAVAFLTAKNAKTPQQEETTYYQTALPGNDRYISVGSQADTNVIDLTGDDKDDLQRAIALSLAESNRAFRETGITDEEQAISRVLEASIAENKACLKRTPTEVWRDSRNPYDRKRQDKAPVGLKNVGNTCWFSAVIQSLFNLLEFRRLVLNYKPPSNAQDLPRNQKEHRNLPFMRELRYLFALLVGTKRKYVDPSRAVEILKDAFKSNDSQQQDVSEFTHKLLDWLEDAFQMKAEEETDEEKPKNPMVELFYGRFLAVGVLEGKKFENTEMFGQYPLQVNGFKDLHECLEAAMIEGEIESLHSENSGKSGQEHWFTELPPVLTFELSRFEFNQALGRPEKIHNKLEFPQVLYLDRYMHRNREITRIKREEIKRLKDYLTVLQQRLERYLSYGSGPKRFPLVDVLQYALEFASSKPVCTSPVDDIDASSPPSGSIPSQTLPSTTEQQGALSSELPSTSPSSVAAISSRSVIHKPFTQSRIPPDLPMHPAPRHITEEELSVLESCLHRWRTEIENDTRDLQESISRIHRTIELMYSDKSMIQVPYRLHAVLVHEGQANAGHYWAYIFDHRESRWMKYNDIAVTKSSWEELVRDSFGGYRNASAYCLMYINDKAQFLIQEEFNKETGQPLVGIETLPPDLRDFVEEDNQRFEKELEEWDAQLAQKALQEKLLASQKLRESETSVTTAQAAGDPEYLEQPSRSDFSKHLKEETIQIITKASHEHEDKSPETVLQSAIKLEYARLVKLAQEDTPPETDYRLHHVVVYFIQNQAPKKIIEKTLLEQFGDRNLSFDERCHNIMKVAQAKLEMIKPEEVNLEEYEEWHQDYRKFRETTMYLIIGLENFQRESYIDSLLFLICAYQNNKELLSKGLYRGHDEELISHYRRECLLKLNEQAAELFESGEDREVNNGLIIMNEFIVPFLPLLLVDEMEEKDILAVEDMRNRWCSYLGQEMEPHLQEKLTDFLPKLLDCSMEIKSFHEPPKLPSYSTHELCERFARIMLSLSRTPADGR
In short: as §1

USP28 = target: T3, USP28 (UniProt Q96RU2)
T3 sequence (whole entry): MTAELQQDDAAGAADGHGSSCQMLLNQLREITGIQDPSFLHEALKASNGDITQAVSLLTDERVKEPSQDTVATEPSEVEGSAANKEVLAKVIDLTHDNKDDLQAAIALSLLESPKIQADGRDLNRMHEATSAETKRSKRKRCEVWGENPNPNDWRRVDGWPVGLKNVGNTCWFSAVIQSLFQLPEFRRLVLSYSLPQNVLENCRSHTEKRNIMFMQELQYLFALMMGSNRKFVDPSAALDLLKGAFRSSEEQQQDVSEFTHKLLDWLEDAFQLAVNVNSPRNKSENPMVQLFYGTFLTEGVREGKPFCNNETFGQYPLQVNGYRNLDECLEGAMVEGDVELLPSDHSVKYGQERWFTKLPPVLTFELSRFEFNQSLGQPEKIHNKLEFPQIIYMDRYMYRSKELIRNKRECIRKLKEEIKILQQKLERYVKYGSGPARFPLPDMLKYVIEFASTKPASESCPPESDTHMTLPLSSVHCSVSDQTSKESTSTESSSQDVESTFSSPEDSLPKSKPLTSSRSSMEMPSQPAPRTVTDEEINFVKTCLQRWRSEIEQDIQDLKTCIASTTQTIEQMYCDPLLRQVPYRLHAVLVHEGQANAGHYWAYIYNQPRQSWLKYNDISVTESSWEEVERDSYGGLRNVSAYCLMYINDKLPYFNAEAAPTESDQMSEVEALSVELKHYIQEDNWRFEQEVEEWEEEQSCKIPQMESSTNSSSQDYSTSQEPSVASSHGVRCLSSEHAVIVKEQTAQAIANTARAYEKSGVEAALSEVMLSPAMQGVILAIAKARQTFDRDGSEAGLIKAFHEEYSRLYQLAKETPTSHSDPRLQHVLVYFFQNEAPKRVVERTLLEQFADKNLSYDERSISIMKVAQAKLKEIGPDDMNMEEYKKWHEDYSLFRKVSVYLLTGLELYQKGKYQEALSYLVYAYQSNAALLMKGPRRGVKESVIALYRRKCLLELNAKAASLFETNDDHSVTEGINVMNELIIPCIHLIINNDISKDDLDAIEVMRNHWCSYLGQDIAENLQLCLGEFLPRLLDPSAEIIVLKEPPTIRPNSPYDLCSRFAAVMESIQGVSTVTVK
In short: as §1

Measured: log2 ratio of Biotin-Ahx-Ub-VS probe labelling

Chain of USP24 (Q9UPU5 whole entry): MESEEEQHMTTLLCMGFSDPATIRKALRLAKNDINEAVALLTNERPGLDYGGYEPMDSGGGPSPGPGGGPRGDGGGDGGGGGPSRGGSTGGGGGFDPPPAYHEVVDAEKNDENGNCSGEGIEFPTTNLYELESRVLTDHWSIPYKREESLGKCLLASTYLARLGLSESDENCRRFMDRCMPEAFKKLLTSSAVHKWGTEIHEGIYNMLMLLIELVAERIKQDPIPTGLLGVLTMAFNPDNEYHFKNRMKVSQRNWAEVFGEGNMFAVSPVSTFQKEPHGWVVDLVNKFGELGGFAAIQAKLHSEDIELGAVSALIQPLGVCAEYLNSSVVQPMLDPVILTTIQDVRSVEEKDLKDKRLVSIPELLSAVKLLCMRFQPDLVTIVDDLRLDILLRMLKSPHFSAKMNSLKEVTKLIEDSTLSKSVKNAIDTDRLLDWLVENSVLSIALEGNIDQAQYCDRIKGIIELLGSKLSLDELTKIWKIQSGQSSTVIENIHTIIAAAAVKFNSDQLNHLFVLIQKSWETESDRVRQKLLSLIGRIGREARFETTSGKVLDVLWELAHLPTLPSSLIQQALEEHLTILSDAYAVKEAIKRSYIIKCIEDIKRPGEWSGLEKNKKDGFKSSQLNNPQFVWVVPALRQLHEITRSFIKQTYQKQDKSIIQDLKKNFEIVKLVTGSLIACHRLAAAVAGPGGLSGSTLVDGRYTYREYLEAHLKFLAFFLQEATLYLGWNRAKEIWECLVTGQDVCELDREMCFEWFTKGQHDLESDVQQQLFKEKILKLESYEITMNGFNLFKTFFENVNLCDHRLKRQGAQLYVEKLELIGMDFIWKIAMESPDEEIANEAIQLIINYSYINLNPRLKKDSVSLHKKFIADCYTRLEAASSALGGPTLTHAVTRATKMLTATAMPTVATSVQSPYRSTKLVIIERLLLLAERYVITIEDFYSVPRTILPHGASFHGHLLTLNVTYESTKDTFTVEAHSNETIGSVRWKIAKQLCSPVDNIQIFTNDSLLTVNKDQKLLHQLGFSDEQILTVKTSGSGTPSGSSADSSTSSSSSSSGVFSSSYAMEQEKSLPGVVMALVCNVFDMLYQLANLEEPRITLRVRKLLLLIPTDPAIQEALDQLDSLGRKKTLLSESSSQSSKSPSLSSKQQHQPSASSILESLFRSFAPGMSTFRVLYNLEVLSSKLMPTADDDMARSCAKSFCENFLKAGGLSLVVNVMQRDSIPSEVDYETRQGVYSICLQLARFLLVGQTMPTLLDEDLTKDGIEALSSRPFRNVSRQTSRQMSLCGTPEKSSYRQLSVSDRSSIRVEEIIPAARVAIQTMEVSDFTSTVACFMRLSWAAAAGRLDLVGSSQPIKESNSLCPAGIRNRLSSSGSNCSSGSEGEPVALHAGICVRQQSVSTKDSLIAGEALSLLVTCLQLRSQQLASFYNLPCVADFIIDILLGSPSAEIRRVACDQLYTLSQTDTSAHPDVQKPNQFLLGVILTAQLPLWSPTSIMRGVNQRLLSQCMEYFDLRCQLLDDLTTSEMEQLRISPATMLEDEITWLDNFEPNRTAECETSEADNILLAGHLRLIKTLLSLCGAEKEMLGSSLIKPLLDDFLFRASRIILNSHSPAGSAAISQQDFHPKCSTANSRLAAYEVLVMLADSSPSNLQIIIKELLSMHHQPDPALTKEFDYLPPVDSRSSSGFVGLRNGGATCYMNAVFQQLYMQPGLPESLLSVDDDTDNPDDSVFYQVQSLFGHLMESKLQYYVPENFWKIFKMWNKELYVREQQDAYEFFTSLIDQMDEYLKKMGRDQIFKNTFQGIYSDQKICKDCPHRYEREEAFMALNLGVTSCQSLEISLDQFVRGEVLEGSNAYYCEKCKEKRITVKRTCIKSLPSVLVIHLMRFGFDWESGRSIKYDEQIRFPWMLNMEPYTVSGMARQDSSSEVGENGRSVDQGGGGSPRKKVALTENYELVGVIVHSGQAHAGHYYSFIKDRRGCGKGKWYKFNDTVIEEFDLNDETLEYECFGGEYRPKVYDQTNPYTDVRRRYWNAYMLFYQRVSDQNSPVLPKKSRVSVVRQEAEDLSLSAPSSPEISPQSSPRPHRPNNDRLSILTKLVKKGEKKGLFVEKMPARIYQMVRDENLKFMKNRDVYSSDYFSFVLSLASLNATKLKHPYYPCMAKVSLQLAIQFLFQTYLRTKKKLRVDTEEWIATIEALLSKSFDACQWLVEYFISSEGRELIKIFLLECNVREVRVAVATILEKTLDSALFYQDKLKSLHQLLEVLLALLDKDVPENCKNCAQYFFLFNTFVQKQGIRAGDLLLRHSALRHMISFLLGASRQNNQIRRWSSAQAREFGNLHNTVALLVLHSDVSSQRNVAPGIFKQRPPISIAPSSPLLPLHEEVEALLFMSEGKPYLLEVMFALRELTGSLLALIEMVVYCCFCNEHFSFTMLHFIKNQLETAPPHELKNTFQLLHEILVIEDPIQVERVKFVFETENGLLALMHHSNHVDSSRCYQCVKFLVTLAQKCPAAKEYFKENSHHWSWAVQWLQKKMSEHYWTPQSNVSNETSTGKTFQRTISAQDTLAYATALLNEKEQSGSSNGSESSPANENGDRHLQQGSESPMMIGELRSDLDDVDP

CN(CCC(O)c1ccc(Br)cc1)C(=O)CCl (centres undefined)
inactive: USP19 -0.439 | USP24 -0.901 | USP25 -0.071 | USP28 -0.457
